Consider one sequence from paper PMC7862700, “An all-to-all approach to the identification of sequence-specific readers for epigenetic DNA modifications on cytosine”.

Assay in all cases: DAPPL (digital affinity profiling via proximity ligation, sequencing); 10 mM Tris-HCl pH 7.5, 50 mM NaCl, 1 mM DTT, 4% glycerol, room temperature, 30 min; GST-TFs on glutathione beads, 16-mer random dsDNA library, 0.1% formaldehyde crosslink after washing; high values mean tight binding
Holding throughout (settings): protein: recombinant; tags: N-terminal GST; dsDNA, one strand shown

In one experiment the target is T1, ELK1 (Homo sapiens, UniProt P19419 1-428).
T1 sequence: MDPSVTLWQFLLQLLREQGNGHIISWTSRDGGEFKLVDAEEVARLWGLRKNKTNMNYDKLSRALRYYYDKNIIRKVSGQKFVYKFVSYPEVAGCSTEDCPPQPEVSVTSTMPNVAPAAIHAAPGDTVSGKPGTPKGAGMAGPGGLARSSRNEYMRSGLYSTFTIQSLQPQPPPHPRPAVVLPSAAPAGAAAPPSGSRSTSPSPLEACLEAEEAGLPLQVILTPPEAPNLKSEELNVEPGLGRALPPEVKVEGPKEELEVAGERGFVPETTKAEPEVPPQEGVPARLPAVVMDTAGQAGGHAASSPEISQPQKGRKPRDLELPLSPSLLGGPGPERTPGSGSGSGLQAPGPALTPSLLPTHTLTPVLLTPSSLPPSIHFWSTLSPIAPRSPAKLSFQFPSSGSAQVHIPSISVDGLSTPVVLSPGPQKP
The essentials: (§1)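 Sequencing on an Illumina NextSeq500 followed washing, crosslinking with 0.1% formaldehyde, proximity ligation (BsaI/T4 ligase, 1 h, 37 °C) and PCR amplification of pools that had been incubated for 30 min at room temperature with 200 nmole of a random double-stranded 16-mer DNA library in Tris/NaCl/DTT/glycerol buffer. Each pool held DNA-barcoded human transcription factors, expressed in yeast as GST fusions and captured on glutathione beads, plus a tag-only sample. Binding signal is a hexamer's read frequency for a factor divided by its frequency in the tag-only sample.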

A further experiment has as its target T2, GABPA (Homo sapiens, UniProt Q06546 1-454).
T2 sequence: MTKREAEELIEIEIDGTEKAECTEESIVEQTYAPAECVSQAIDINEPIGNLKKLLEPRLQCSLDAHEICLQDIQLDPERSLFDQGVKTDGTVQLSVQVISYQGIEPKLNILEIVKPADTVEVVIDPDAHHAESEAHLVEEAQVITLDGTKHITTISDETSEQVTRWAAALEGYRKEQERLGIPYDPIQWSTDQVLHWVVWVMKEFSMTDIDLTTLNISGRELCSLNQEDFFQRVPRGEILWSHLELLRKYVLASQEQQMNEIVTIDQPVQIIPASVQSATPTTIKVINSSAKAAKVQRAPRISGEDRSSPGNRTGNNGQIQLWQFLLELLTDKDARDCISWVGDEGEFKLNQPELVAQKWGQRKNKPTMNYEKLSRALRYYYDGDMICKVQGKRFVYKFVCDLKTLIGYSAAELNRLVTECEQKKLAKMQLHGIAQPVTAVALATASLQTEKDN
The method, boiled down: as §1

For another experiment, the target named is T3, ERG (Homo sapiens, UniProt P11308 1-479).
T3 sequence: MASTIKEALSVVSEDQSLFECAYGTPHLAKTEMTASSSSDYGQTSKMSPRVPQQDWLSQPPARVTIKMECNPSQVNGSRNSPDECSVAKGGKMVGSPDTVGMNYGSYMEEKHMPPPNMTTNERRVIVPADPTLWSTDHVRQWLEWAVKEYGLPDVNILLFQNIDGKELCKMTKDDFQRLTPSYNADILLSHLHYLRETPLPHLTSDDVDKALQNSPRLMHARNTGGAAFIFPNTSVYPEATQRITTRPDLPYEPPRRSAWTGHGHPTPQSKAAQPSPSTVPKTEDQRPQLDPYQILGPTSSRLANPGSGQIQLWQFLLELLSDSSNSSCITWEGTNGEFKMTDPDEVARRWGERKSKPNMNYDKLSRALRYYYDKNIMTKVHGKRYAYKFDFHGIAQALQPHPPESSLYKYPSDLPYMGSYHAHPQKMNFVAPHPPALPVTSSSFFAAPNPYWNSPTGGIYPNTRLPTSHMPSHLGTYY
The essentials:
as §1

Another experiment addresses ELF1 (Homo sapiens, UniProt P32519 1-619). The essentials: as §1
In the next experiment the target is T4, EHF (Homo sapiens, UniProt Q9NZC4 1-300).
T4 sequence: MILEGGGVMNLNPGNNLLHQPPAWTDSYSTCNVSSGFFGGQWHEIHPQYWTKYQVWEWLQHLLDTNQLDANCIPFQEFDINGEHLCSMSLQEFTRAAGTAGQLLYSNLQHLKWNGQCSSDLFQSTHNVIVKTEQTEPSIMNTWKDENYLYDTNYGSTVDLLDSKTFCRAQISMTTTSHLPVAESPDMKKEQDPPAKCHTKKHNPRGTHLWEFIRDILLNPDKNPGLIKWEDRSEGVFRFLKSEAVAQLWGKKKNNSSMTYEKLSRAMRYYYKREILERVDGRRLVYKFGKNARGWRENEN
The essentials: as §1

A further experiment has as its target SPIB (Homo sapiens, UniProt Q01892 1-262). The method, boiled down:
as §1

The target in the next experiment is T5, ELK3 (Homo sapiens, UniProt P41970 1-407).
T5 sequence: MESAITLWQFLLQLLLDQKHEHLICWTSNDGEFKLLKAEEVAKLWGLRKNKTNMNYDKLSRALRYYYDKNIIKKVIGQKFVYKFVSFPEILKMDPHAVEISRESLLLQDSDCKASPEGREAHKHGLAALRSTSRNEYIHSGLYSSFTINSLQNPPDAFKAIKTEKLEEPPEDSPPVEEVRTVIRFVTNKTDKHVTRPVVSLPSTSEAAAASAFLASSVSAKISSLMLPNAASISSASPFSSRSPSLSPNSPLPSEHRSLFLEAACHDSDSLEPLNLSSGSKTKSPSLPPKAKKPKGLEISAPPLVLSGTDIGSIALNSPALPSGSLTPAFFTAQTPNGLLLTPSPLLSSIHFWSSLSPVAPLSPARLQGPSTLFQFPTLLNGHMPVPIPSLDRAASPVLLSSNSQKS
The essentials:
as §1

In the next experiment the target is ETV5 (Homo sapiens, UniProt P41161 1-510). The method, boiled down: as §1
Sequence of ETV5 (P41161 whole entry): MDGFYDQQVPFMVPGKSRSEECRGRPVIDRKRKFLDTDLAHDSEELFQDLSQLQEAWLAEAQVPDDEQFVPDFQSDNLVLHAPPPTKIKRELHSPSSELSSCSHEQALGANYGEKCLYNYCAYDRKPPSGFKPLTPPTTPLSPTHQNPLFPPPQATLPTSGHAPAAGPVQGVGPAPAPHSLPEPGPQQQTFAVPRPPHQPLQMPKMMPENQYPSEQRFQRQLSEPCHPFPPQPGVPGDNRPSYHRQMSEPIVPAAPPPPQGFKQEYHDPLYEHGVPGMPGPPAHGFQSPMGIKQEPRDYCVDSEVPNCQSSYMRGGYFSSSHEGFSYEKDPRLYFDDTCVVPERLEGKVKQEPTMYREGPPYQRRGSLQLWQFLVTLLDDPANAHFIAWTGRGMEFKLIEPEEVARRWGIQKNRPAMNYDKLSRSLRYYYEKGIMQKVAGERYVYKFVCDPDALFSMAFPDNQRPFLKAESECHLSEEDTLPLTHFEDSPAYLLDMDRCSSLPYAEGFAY
Another experiment addresses T6, SPIC (Homo sapiens, UniProt Q8N5J4 1-248).
T6 sequence: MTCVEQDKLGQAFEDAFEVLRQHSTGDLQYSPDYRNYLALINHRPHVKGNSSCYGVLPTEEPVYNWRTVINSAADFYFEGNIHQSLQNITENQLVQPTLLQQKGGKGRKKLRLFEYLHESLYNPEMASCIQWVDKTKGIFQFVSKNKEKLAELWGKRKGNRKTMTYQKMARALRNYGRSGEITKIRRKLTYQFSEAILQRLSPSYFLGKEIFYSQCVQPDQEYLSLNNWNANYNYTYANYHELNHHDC
The method, boiled down:
as §1

A further experiment deals with ELF4 (Homo sapiens, UniProt Q99607 1-663). The method, boiled down:
as §1

A further experiment concerns the target T7, ELK4 (Homo sapiens, UniProt P28324-2 1-405).
T7 sequence: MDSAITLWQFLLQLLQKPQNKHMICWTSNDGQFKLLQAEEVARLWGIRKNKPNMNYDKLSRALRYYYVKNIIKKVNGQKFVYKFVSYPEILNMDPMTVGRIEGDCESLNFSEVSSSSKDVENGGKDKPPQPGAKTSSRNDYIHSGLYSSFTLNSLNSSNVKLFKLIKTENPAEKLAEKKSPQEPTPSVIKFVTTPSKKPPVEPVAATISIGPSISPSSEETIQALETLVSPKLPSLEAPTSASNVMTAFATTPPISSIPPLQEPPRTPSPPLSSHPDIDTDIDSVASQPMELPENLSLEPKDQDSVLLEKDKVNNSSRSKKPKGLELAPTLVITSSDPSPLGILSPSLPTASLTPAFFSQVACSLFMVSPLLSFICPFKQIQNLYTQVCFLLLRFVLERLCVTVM
The method, boiled down:
as §1

Another experiment has as its target T8, ELF3 (Homo sapiens, UniProt P78545 1-371).
T8 sequence: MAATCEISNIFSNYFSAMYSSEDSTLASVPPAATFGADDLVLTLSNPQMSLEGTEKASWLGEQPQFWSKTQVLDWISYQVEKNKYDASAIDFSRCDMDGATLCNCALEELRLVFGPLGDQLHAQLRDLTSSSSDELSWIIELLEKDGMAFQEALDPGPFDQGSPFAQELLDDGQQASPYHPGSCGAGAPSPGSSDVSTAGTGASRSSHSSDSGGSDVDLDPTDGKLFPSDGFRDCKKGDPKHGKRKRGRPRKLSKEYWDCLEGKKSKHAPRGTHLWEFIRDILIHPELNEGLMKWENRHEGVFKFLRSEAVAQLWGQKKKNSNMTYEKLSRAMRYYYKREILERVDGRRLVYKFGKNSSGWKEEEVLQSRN
The essentials: as §1

For another experiment, the target named is ETV1 (Homo sapiens, UniProt P50549 1-477). The method, boiled down: as §1
Sequence of ETV1 (P50549 whole entry): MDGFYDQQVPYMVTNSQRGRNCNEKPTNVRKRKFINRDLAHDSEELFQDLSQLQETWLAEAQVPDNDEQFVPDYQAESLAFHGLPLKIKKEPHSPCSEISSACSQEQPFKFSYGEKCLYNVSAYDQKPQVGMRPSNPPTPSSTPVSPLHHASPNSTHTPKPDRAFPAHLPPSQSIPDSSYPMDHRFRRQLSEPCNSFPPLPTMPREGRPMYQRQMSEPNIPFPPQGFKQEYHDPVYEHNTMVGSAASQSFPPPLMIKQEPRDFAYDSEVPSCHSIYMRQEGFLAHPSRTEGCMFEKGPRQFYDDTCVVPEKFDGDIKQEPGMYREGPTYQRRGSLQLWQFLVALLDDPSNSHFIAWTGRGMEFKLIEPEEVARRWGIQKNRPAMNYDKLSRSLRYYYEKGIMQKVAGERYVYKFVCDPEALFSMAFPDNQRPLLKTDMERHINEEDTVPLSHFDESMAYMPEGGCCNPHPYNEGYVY
The target in another experiment is T9, ERF (Homo sapiens, UniProt P50548 1-548).
T9 sequence: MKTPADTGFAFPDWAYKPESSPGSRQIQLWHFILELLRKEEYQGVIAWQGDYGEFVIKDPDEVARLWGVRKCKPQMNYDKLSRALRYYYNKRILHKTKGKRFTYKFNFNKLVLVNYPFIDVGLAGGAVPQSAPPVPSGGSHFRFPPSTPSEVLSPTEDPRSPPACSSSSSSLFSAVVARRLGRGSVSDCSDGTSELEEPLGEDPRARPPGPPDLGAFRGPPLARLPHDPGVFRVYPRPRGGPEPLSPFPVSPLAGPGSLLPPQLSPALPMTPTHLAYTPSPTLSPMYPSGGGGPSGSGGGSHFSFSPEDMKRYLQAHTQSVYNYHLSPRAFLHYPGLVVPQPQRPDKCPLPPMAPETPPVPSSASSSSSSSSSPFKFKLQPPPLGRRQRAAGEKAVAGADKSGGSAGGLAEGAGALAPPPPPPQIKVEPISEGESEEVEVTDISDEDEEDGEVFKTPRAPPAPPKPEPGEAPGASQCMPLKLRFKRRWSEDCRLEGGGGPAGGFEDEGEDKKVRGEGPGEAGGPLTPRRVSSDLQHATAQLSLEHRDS
The essentials: as §1

The target of another experiment is T10, ETV3L (Homo sapiens, UniProt Q6ZN32 1-361).
T10 sequence: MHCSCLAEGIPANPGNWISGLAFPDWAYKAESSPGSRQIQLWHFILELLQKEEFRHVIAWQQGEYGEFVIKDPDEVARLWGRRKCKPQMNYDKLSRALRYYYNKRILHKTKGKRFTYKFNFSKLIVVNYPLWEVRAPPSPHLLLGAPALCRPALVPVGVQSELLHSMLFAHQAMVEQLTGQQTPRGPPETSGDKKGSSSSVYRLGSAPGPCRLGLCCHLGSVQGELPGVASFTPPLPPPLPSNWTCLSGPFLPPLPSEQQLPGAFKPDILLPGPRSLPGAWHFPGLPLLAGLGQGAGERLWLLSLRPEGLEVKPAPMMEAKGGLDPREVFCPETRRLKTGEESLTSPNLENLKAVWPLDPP
The method, boiled down: as §1

The target in a further experiment is T11, SPDEF (Homo sapiens, UniProt O95238 1-335).
T11 sequence: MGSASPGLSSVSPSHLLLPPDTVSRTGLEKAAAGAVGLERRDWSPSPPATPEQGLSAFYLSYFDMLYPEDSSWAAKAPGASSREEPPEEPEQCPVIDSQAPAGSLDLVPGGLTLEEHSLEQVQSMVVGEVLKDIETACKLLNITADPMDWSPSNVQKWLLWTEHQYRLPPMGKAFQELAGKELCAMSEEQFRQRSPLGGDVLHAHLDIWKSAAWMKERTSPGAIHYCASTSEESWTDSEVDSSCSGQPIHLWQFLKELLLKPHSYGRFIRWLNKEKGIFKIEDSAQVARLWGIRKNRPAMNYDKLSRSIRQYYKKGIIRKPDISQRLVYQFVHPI
The essentials:
as §1

The target of another experiment is T12, ETV3 (Homo sapiens, UniProt P41162-2 1-143).
T12 sequence: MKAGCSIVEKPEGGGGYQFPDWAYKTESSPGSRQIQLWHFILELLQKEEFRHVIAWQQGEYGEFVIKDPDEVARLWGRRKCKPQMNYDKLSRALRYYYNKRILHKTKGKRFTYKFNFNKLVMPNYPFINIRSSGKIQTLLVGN
The essentials: as §1

In a further experiment the target is ETV6 (Homo sapiens, UniProt P41212 1-452). The method, boiled down: as §1
Sequence of ETV6 (P41212 whole entry): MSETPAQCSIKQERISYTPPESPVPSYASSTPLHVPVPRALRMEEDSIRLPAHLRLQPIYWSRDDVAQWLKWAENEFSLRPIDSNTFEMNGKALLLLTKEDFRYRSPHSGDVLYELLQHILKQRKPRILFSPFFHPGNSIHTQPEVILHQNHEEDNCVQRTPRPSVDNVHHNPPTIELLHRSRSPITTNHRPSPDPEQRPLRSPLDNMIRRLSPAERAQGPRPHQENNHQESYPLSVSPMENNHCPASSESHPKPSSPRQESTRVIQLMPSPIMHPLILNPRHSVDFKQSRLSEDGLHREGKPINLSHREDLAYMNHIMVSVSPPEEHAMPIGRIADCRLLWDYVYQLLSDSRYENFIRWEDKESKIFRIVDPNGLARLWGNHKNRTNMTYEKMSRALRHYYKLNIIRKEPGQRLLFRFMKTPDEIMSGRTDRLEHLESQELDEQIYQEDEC

Sequence of SPIB (Q01892 whole entry): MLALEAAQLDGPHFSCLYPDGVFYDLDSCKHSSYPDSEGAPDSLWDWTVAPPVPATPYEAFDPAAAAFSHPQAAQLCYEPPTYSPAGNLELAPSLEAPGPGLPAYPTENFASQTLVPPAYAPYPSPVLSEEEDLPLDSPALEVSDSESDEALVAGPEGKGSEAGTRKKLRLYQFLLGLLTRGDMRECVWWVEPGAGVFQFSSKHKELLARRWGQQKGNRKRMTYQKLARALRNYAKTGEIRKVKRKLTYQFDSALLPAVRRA
Sequence of ELF4 (Q99607 whole entry): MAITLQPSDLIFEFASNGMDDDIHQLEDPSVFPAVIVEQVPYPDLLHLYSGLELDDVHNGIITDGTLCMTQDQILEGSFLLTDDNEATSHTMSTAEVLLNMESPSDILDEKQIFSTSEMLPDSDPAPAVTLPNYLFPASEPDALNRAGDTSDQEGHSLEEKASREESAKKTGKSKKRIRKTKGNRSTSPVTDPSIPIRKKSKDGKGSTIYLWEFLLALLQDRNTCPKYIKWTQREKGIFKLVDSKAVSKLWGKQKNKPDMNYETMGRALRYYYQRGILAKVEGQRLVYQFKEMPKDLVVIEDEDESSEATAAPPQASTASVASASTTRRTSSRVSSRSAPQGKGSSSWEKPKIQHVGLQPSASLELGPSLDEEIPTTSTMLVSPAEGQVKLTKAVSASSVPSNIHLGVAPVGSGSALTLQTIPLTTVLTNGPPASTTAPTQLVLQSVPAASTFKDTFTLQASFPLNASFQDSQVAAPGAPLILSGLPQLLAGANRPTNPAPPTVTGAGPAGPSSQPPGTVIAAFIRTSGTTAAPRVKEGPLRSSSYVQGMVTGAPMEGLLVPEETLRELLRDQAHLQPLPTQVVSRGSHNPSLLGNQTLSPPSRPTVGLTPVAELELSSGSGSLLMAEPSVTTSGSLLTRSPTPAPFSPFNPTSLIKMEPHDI
Sequence of ELF1 (P32519 whole entry): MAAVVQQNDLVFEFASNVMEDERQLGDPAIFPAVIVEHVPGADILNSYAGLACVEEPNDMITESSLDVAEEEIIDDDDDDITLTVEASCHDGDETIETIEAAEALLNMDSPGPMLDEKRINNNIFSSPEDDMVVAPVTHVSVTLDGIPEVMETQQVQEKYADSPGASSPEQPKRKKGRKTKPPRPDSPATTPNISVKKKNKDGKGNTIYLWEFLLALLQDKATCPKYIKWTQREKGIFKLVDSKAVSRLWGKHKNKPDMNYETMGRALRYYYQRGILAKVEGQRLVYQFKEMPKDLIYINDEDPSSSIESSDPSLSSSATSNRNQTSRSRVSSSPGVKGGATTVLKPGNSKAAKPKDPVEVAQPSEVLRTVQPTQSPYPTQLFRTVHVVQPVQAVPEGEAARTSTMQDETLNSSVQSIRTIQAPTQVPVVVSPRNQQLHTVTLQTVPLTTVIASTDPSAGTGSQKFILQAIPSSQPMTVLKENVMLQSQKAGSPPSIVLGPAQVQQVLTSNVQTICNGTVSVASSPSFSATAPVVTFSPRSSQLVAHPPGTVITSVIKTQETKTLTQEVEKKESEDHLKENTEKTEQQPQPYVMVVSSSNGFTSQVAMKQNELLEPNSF

As to CGCGCC, the binding signal was 1.01 fold enrichment (6-mer frequency, TF over GST control) with ELK1; 1.03 fold enrichment (6-mer frequency, TF over GST control) with GABPA; 1.03 fold enrichment (6-mer frequency, TF over GST control) with ERG; 1.06 fold enrichment (6-mer frequency, TF over GST control) in the experiment with ELF1; 1.05 fold enrichment (6-mer frequency, TF over GST control) in the experiment with EHF; 1 fold enrichment (6-mer frequency, TF over GST control) in the experiment with SPIB. The binding signal is 1.05 fold enrichment (6-mer frequency, TF over GST control) with ELK3; 1.11 fold enrichment (6-mer frequency, TF over GST control) in the experiment with ETV5; 1.23 fold enrichment (6-mer frequency, TF over GST control) with SPIC; 1.05 fold enrichment (6-mer frequency, TF over GST control) with ELF4; 1.15 fold enrichment (6-mer frequency, TF over GST control) with ELK4; 1.05 fold enrichment (6-mer frequency, TF over GST control) with ELF3. In addition, the binding signal in the experiment with ETV1 was 1.14 fold enrichment (6-mer frequency, TF over GST control); in the experiment with ERF it was 1.1 fold enrichment (6-mer frequency, TF over GST control); with ETV3L it was 1.05 fold enrichment (6-mer frequency, TF over GST control); with SPDEF it was 1.03 fold enrichment (6-mer frequency, TF over GST control); in the experiment with ETV3, 1.09 fold enrichment (6-mer frequency, TF over GST control); with ETV6 it was 1 fold enrichment (6-mer frequency, TF over GST control).
